High-throughput results deposited in PubChem by National Center for Advancing Translational Sciences (NCATS).
FMDV inh: High Throughput Screening for Foot and Mouth Disease Virus Antivirals | FMDV antiviral cell-based qHTS | hit rate 1.2% among 410,000 | Potency, µM (series often up to 57.9 µM), without a hit: top-dose activity change, negative = inhibition, usual class: inhibitors; calls by dose curve; tested in HEK293T cells; further: read-out not given here; potency means the concentration at half of the fitted maximal effect; nearly all actives have a fitted effect of over 45% in size
HCMV antiviral: qHTS Assay for inhibitors of the human cytomegalovirus (HCMV); HFF cells, HCMV-luciferase reporter, 72 h; stronger effect = lower value; activity change, negative = inhibition, % at 57.5 µM; hit rate 4.5% among 410,000; in the data active means activity change below about -60%; inconclusive means no clear call, values can overlap the other calls; inactive means above about -39%
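Cell-based, HFFs, 1000 cells/well, 16 h 37C; cpds in DMSO + HCMV-luc, MOI 1 PFU/cell; 72 h 37C; OneGlo luminescence after 5 min RT; norm. to buffer vs Salinomycin 10uM.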
HCV inh: qHTS Assay for Inhibitors of Hepatitis C Virus (HCV); Huh7.5.1 HCVcc-Cre infection, luciferase reporter, 44 h; Potency, µM (highest dose often 41.8 µM), for the others: top-dose activity change, negative = inhibition, hits mostly inhibitors; hit rate 3.4% among 340,000; active means well fitted inhibition curve with a large enough effect; inconclusive means small, poorly fitted or top-dose-only effect, or another doubt; inactive means no such curve, though single readings can be large or run the other way; further: potency means the concentration at half of the fitted maximal effect
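Antiviral activity was scored by luciferase reporter output from cells infected with HCVcc-Cre (~0.5 moi) in presence of compound, 44 h infection period, cells seeded 1,000/well 4 h prior.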
Lassa entry inh: qHTS for Inhibitors of binding or entry into cells for Lassa Virus; Potency, µM (highest dose often 37.9 µM), without a hit: at the highest dose activity change, negative = inhibition, usual class: inhibitors; Lassa virus pseudotype entry inhibition, cell reporter; hit rate 1.2% among 300,000; calls by dose curve; tested in HEK293 cells; further: potency means the concentration at half of the fitted maximal effect; nearly all actives have a fitted effect of over 50% in size
MARV entry inh: qHTS for inhibitors of binding or entry into cells for Marburg Virus; AID 540276, 2011; hit rate 1.8% among 300,000; Potency, µM (series often up to 37.8 µM), inactives show at the highest dose activity change, negative = inhibition, most hits filed as inhibitors; Marburg virus pseudotyped entry inhibition, cell reporter; calls by dose curve; tested in HEK293 cells; further: potency means the concentration at half of the fitted maximal effect
The depositor's hits bear a star; ? = inconclusive; · = not tested or not shown; + = active, no number; [ ] = another dose, or the depositor's remark. Shown are actives, neighbours in structure and some others; about 7.9% of the full set was active somewhere. On the % scale 0 is the no-effect control and ±100 the full control effect.

SMILES	FMDV inh	HCMV antiviral	HCV inh	Lassa entry inh	MARV entry inh
Cc1cc(C)cc(C(=O)N(CCc2ccccc2)C2CC3CCC(C2)N3C)c1 (stereo not given)	-12%	-28	-25%	?	3.2µM*
Cn1cnnc1SCC(=O)Nc1ccccc1Sc1ccccc1	10%	-63*	3%	-9%	-10%
CCN(C(=O)CN1C(=O)COc2ccc(S(=O)(=O)N3CCCCCC3)cc21)c1cccc(C)c1	5%	-63*	?	8%[46.1 µM]	?
COc1ccc(C(=O)N2CCN(C(=O)c3ccc(-c4ccccc4)cc3)CC2)cc1OC	-24%	-22	?	?	?
CCOc1nc2cccc(C(=O)O)c2n1Cc1ccc(-c2ccccc2-c2nn[nH]n2)cc1	·	3	·	·	·
O=C(N[C@H]1CC[C@@]23CCCN2C(=O)CCC[C@H]3[C@H]1Cc1ccccc1)c1cccnc1	·	-11	·	·	·
CCOC(=O)C(=O)c1c(C)cc2ccccn12	13%	-32	-18%	1%	15%
CC(C)N1CCc2c(sc(NC(=O)c3cc4cc([N+](=O)[O-])ccc4s3)c2C(N)=O)C1	-22%	-95*	?	·	·
O=C(c1ccoc1)N1CCN(c2cc(-c3ccncc3)nc3cc(-c4cccc(Cl)c4)nn23)CC1	?	-14	·	·	·
S=C(NCc1cccs1)NCC1CCCO1 (stereo not given)	51%	-16	0%	3%	4%[46.1 µM]
Cc1cccc(CNC(=O)c2cccc(NC(=O)N3CCSc4ncccc43)c2)c1	0%	+	·	6%[46.1 µM]	·
COc1ccc2c(c1)CC(NC(=O)Nc1cc(Cl)ccc1OC)CO2 (stereo not given)	?	-30	·	-5%[46.1 µM]	·
CCOC(=O)N(C)c1ccc(C(O)(C(=O)OC)C(F)(F)F)cc1 (stereo not given)	-19%	6	-3%	-19%	11%
CCOC(=O)c1c(C)n(S(=O)(=O)c2ccc(C)cc2)c2ccc(O)c(C(=O)O)c12	-13%	-20	6%	9%[46.1 µM]	20%[46.1 µM]
O=S(=O)(NC1CCN(Cc2ccccc2)CC1)c1ccc2ccccc2c1	12%	3	-18%	-9%	?
Cc1cccc(N2CCN(C(=O)C3CCC(CNS(=O)(=O)c4cccs4)CC3)CC2)c1C (stereo not given)	-14%	-61*	7.9µM*	?	?
CCOC(=O)c1c(-c2ccc(C)o2)csc1NC(=O)CSc1nnc(C)s1	·	-10	?	-27%	-16%
Cc1ccc(S(=O)(=O)CCC(=O)OCC(=O)NC(=O)c2ccccc2)cc1	-16%	-15	17%	3%	6%
COc1cc(=O)n2c(c1C(=O)NCc1cccc(F)c1)CCN(Cc1cccnc1)CC2	-3%	·	·	·	·
COc1ccc(C2CC(C(F)(F)F)n3nc(C(=O)NCc4c(C)nn(C)c4C)c(Cl)c3N2)cc1 (stereo not given)	·	-86*	?	-38%	10µM*
Cc1ccc(Nc2nc(N)c([N+](=O)[O-])c(N3CCC(C)CC3)n2)cc1C	-17%	-11	?	-1%	14µM*
Cc1ccc(S(=O)(=O)N2[C@H](CC(=O)c3cccs3)OC[C@@H]2C)cc1	-1%	7	·	·	·
CCOC(=O)N1CCN(C(=O)c2ccc(NS(=O)(=O)c3ccc(C)cc3)cc2)CC1	-26%	-76*	·	-22%	-23%
CCOC(=O)C1(Cc2ccccc2)CCN(Cc2ccc3c(c2)OCCO3)CC1	-20%	-17	8%	-1%	-3%[46.1 µM]
COC(=O)CN1C(=O)CSc2ccc(S(=O)(=O)Nc3cccc(Cl)c3C)cc21	10%	-20	·	16%[46.1 µM]	·
SMILES	FMDV inh	HCMV antiviral	HCV inh	Lassa entry inh	MARV entry inh
COc1ccc(S(=O)(=O)N2Cc3ccccc3CC2C(=O)Nc2cc(Cl)ccc2Cl)cc1 (stereo not given)	0%	5	·	15%[46.1 µM]	?
COc1cccc(NC(=O)c2ccc3c(O)c(S(=O)(=O)c4ccccc4)c(=O)[nH]c3c2)c1	-16%	-63*	12%	-7%[46.1 µM]	11%[46.1 µM]
Cc1nc(/N=C(\N)NC(=O)N2c3ccccc3Sc3ccccc32)nc2ccccc12	-18%	-22	?	-12%	-21%
CN(Cc1ccccc1)CC(O)COc1ccc(CNCCc2cccnc2)cc1 (stereo not given)	1%	?	?	·	·
Clc1ccc(-c2csc(N/N=C\c3cccnc3)n2)cc1	?	44	-18%	-20%	?
CCCCN(CCCC)c1ncnc2nc[nH]c12	?	-91*	-19%	·	·
O=C(NCc1cccnc1)c1cc(C2CCCCN2C(=O)OCc2ccccc2)on1 (stereo not given)	-2%	1	·	·	·
Cc1cc(C)cc(NC(=O)c2cc(S(=O)(=O)N3CCCC3)ccc2F)c1	-9%	-39	·	-23%[46.1 µM]	·
N=c1c2c(-c3ccccc3)c(-c3ccccc3)n(Cc3ccco3)c2ncn1CCCO	?	-32	-90%	?	5.6µM*
COc1cc(C)ccc1OCCSc1nc2ccc(NC(=O)c3ccco3)cc2s1	?	-61*	·	-19%[46.1 µM]	-16%[46.1 µM]
O=C(NN=Cc1ccccc1O)c1cccc([N+](=O)[O-])c1	20%	-97*	7.9µM*	?	10µM*
Cc1ccc(C(C)C)c(OCC(=O)c2c(O)c3ccccc3oc2=O)c1	?	-11	3%	-10%	-3%
CCOc1ccccc1NC(=O)c1c(NCc2ccc(OC)c(OC)c2OC)sc2c1CCC(C)C2 (stereo not given)	-12%	21	·	?	·
CCc1cc(C(=O)NC2CCCN(Cc3ccccc3F)C2)n(C)n1 (stereo not given)	?	-34	8.9µM*	·	·
O=C1OC(c2ccccc2)(c2ccc3cc(O)ccc3c2)c2ccccc21 (stereo not given)	8%	-33	?	-28%[46.1 µM]	5.6µM*
CC(C)c1ccc(Nc2cc(C(=O)NCc3cccs3)c3ccccc3n2)cc1	-10%	-3	·	22%[46.1 µM]	-4%[46.1 µM]
COC(=O)c1ccc(OCCOc2ccccc2)cc1	19%	24	2%	-22%	?
O=c1oc2c(F)cc(F)cc2cc1S(=O)(=O)c1ccc(F)cc1	?	42	·	-27%[46.1 µM]	15%[46.1 µM]
COC(=O)C1=C(C)N(Cc2ccccc2)C(=NCC(C)C)NC1c1cccc(F)c1 (stereo not given)	·	·	·	?	20%[14.2 µM]
COc1ccc(OC)c(CCNC(=O)CS(=O)(=O)Cc2nc(-c3ccc(C)cc3)oc2C)c1	-25%	2	3.5µM*	3%	-9%
O=c1c(Br)c(Br)cnn1-c1ccccc1	14µM*	-97*	8.9µM*	?	?
C=CCc1ccccc1OCC(O)CNC(C)C (stereo not given)	-21%	-9	?	2%	18µM*
CCc1ccccc1NC(=O)c1ccc(CN2CCC(Cc3ccccc3)CC2)cc1	-15%	31	13µM*	?	?
O=C(NCCN1CCOCC1)c1cc(-c2ccccc2)nc2ccccc12	-23%	-14	·	·	·
COc1ccc(CCNC(=O)/C(C#N)=C/c2cccc(OCc3ccccc3)c2)cc1OC	28µM*	28	?	-19%	?
Cc1ccc(-c2cc(C(=O)NCCCN3CCOCC3)c3ccccc3n2)cc1	7%	-10	-4%	14%	-7%
CCN(CC)S(=O)(=O)c1ccc(S(=O)(=O)N2CCC(C(=O)NC3CCN(Cc4ccccc4)CC3)CC2)cc1	-5%	·	-24%	·	?
